KB-3-1 cytotox: kills parental KB-3-1 adenocarcinoma cells; KB-3-1 viability, CellTiter-Glo ATP luminescence, 72 h; Potency, µM (doses to about 46.1 µM), actives largely listed as cytotoxic; 400,000 tested, 1.4% active; AID 1347075; note: nearly all actives have a fitted effect of over 60% in size
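Using CellTiter-Glo luminescence, growth of non-resistant KB-3-1 adenocarcinoma cells is assessed 72 h after pin-tool compound addition at 37 °C. Normalized responses across the concentration series yield fitted curves.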
DT40 TDP1 no CPT: qHTS for Inhibitors of human tyrosyl-DNA phosphodiesterase 1 (TDP1): qHTS in cells in absence of CPT; DT40 Tdp1-/- hTDP1 cells, no CPT, ATP luminescence, 48 h; Potency, µM (highest dose often 46.2 µM), for inactives: at the highest dose activity change, negative = growth inhibition, usual class: inhibitors; 420,000 tested, 15% active; AID 686978, 2013; note: nearly all actives have a fitted effect of over 55% in size
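DT40 Tdp1-/-;hTDP1 cells, no CPT (DMSO vehicle only), 400 cells/well; compounds pin-transferred; ≥48 hr, 37 °C; CellTiter-Glo 30 min RT dark, luminescence read.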
KB-V1 MDR tox: kills drug-selected multidrug resistant KB-V1 cells; 400,000 tested, 3.4% active; AID 1347076; KB-V1 MDR cells viability, CellTiter-Glo, 72 h; Potency, µM (titrated, usually from 46.1 µM), hits mostly cytotoxic; note: nearly all actives have a fitted effect of over 60% in size
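Luminescent ATP read-out (CellTiter-Glo, 10 min) measures survival of drug-selected KB-V1 MDR cells after 72 h, 37 degrees C compound exposure. Medium: phenol-red-free DMEM, 10% FBS. Values from fitted concentration-response curves.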
HT1080NT lethal: kills 2HG-producing HT-1080-NT fibrosarcoma cells; HT-1080-NT fibrosarcoma viability, CellTiter-Glo ATP luminescence, 48 h; Potency, µM (series often up to 46.1 µM), for the others: at the top dose activity, negative = less viability, usual class: cytotoxic; 360,000 tested, 1.6% active;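 note: NT is the 2HG producing partner of a matched IDH1 knockdown line; 0% = DMSO-treated cells and -100% = media-only wells without cells; nearly all actives have a fitted effect of over 55% in size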
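Viability by CellTiter-Glo luminescence after 48 h compound exposure at 37C of HT-1080-NT cells (750/well, RPMI, 5% FBS). % activity scaled between DMSO wells and medium-only wells, then curve-fitted and categorized by curve class.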
DT40 TDP1 CPT: growth inhibition of DT40 Tdp1-/-;hTDP1 cells with camptothecin (screen for TDP1 inhibitors); Potency, µM (titrated, usually from 46.2 µM), for inactives: at the top dose activity change, negative = growth inhibition, actives largely listed as inhibitors; 420,000 tested, 12% active; AID 686979; chicken DT40 Tdp1-/-;hTDP1 cells + 20 nM CPT, ATP luminescence, 48 h; note: nearly all actives have a fitted effect of over 55% in size
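Chicken DT40 Tdp1-/- cells complemented with human TDP1, 400 cells/well, exposed to compounds plus 20 nM camptothecin for at least 48 h at 37 C; viability read as ATP content by CellTiter-Glo luminescence.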
HT1080 IDH1KD tx: HT-1080 IDH1 knockdown cell toxicity (counter line) | 360,000 tested, 2% active | HT-1080 IDH1 knockdown viability, ATP luminescence, 48 h | Potency, µM (highest dose often 46.1 µM), inactives show top-dose activity, negative = toxicity, most hits filed as cytotoxic;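 note: 0% = DMSO wells and -100% = cell-free medium wells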
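Viability of IDH1-knockdown HT-1080 fibrosarcoma cells was assessed by CellTiter-Glo after 48 h at 37 °C with titrated compound; concentration-effect curves were classified by fit quality and response size.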
Active calls of the source: *; i = inactive; ? = inconclusive; · = not tested or not shown; ! = not active in a repeat; [ ] = another dose, or the depositor's remark. In the library only some 19% were active in any assay of this set; here they are far more common. Calls come from the whole dose curve; as a rule, active = well fitted curve in the direction sought with a large enough effect; inconclusive = small, poorly fitted or top-dose-only effect, or another doubt; inactive = no such curve, though single readings can be large; an effect the other way counts as inactive or inconclusive. Unless noted, % is set by controls: 0 for no effect and ±100 for the full control effect; potency is the fitted concentration of half-maximal effect.

SMILES	KB-3-1 cytotox	DT40 TDP1 no CPT	KB-V1 MDR tox	HT1080NT lethal	DT40 TDP1 CPT	HT1080 IDH1KD tx
Cc1ccc(CN2CCCn3nc(C(=O)NC(C)C)cc3C2=O)cc1	i	-22%	i	·	-11%	·
Cc1cc(C(C)(C)C)c(O)c(C(C)(C)C)c1	i	13µM*!	i	·	?	·
COc1ccc(-n2c(SCC(=O)Nc3cccc(C(=O)O)c3)nnc2-c2ccco2)cc1	i	0%	i	16%	-7%	15%
CC1=CC(=O)C(C(C)C)=C/C1=N\OC(=O)c1cccc2nc(C)oc12	i	21µM*	i	7%	?	5%
CC(C)Nc1nc(NC(C)C)nc(C(N)=O)n1	i	0%	i	1%	-16%	-3%
COc1ccc(CNCC(O)(c2ccccc2)c2ccc(F)cc2)cc1OC (configuration not stated)	i	15µM*	i	-2%	?	-3%
COc1ccc(NC(=O)c2ccco2)cc1NC(=O)COc1cc(C)ccc1C(C)C	i	7.3µM*	?	·	8.2µM*	·
S=C(NCc1cccs1)Nc1ccccc1Cl	i	-29%	26µM*	0%	-11%	5%
CCOC(=O)C1C(c2ccc3c(c2)OCO3)NC(=O)NC1(O)C(F)(F)F (configuration not stated)	i	13µM*	i	15%	9.2µM*	22%
CC(=O)Nc1ccc(C(=O)COC(=O)C2CC3CCCC(C2)C3=O)cc1 (configuration not stated)	i	-2%	i	3%	-1%	2%
CCN(CC)c1ccc(C2NCC(c3ccc([N+](=O)[O-])cc3)O2)cc1 (configuration not stated)	i	-16%	i	-5%	1%	9%
CC1CCN(C(=O)CCCl)c2ccccc21 (configuration not stated)	i	-18%	i	16%	5%	12%
Cc1ccc(S(=O)(=O)NCCC(=O)Nc2nnc(C3CC3)s2)cc1C	i	-1%	i	4%	-1%	0%
C/C(=N/O)c1ccc2c(c1)OCCOCCOc1cc(/C(C)=N/O)ccc1OCCOCCO2	?	16µM*	i	1%	?	9%
COc1ccc(-c2cc(NC=O)c3ncc(-c4cccc(C(=O)N(C)C)c4)n3c2)cn1	i	16µM*	i	-8%	23µM*	-1%
CCOC(=O)C(C(=O)OCC)c1c([N+](=O)[O-])c(=O)n2c3c(cccc13)CCC2	i	21µM*	i	1%	?	-7%
Cc1ccsc1/C=N/NC(=O)CNC(=O)c1cccc([N+](=O)[O-])c1C	i	-17%	i	-11%	-9%	-8%
CC(C)=CCC1=C(O)[C@](O)(CC=C(C)C)C(=O)C(C(=O)CC(C)C)=C1O	·	-27%[9.04 µM]	·	·	-36%[9.04 µM]	·

Assay outcomes from PubChem BioAssay.
